Measured values from PubChem BioAssay.
The source made the active and inactive calls. Unless noted, no rule for the calls is given here.

Columns and labels:
[1] = kinase inhibitors against Plasmodium liver-stage infection, cell-based, known kinase inhibitor set, luminescence, hepatoma host viability (AID 624392); conditions: Plasmodium liver stage in hepatoma cells, luciferase luminescence, concentration not given here; liver cell % of control: measured here: host liver cell viability; parasite % of control: stronger effect = lower value;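 also: infected cells incubated roughly two days before readout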
[2] = hESC survival regulators, cell-based (AID 493140); conditions: human embryonic stem cell survival screen; stronger effect = higher value;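 also: cells exposed to compounds for four days before counting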
[3] = liver-stage malaria parasite growth inhibition, primary screen, cell-based, HepG2, luciferase luminescence, HepG2 viability (AID 624349; in the data active = parasite load remaining mostly below about 12%, no sharp cut-off; inactive = mostly above about 10%;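 also: 100% = mean of DMSO negative control wells on the same plate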); conditions: P. berghei liver stage in HepG2, luciferase luminescence, concentration not given here; parasite load remaining: stronger effect = lower value; viability: measured here: HepG2 viability without parasites
[4] = system: Hepatitis C virus NS3 helicase; experiment: HCV NS3 helicase inhibitors, primary screen, biochemical, fluorescence polarization, LOPAC1280 library (AID 687035; in the data active = inhibition above about 37%); conditions: Purified HCV NS3 helicase, Cy5-dT15 ssDNA binding fluorescence polarization; stronger effect = higher value; concentration not given here
[5] = Cy5 fluorescence quenching or enhancement artefacts, artefact control for HCV NS3 helicase inhibitor project, biochemical, LOPAC1280 (AID 687037); conditions: Cy5-DNA-NS3h complex fluorescence interference counterscreen

**Q.** What does the source list for O=C1NC(=O)C(=Cc2ccc(-c3ccc(S(=O)(=O)N4CCOCC4)cc3)o2)C(=O)N1?
**A.** liver cell % of control [1]: 98.4%; parasite % of control [1]: 98.3% (inactive)

**Q.** Which survival [2] does the source give for CC(=O)OC(C)C(C)C(=O)OC[C@]12C(C)[C@H]3O[C@@H]1C[C@]1(C)C(=CCC4[C@@]5(C)CCC(OC6O[C@H](C(=O)O)[C@H](O[C@H]7O[C@@H](CO)[C@@H](O)[C@@H](O)[C@@H]7O)[C@H](O)[C@H]6O[C@@H]6OO[C@@H](O)[C@H](O)[C@@H]6O)[C@](C)(CO)C5CC[C@]41C)[C@@H]2CC3(C)C (some centres not stated) here?
**A.** The survival was 2.17 (inactive).

**Q.** What does the source list for O=C1NC(=O)C(=Cc2ccc(-c3ccc(F)cc3O)o2)C(=O)N1?
**A.** liver cell % of control [1]: 100%; parasite % of control [1]: 87.6% (inactive)

**Q.** For CCN1C[C@]2(C)CC[C@H](OC)[C@]34C2[C@H](OC(C)=O)C2(OCO[C@@]25CC(OC)C2C[C@]3(O)C5[C@H]2OC)[C@@H]14 (some centres not stated), which survival [2] is on record?
**A.** Its survival is 5 (inactive).

**Q.** For O=c1cccc2n1CC1CNC[C@@H]2C1, which survival [2] is on record?
**A.** The survival was 9 (inactive).

**Q.** And the parasite load remaining [3]?
**A.** The parasite load remaining was 70.3% (inactive).

**Q.** What about the viability [3] of the same compound?
**A.** The viability was 77.8%.

**Q.** Which inhibition [4] does the source give for C=CCN1CC[C@]23c4c5ccc(O)c4O[C@@H]2/C(=N\N=C2\CC[C@@]4(O)C6Cc7ccc(O)c8c7[C@@]4(CCN6CC=C)[C@@H]2O8)CC[C@@]3(O)C1C5 here?
**A.** Its inhibition is -6% (inactive).

**Q.** What about the fluorescence ratio (interference) [5] of the same compound?
**A.** Its fluorescence ratio (interference) is 0.9 (inactive).

**Q.** For COC1=C[C@H]2C3=C([C@H]2C1=O)[C@@H](NC(C)=O)CCc1cc(OC)c(OC)c(OC)c13, which survival [2] is on record?
**A.** The survival was 13.2 (inactive).

**Q.** And the parasite load remaining [3]?
**A.** The parasite load remaining was 78.4% (inactive).

**Q.** What about the viability [3] of the same compound?
**A.** The viability was 74.3%.

**Q.** Which survival [2] does the source give for CC1O[C@@H](O[C@@H]2C=C3CCC4C(CC[C@]5(C)[C@@H](c6ccc(=O)oc6)CC[C@]45O)[C@@]3(C)CC2)C(O)[C@@H](O)[C@H]1O (some centres not stated) here?
**A.** Its survival is 2.83 (inactive).

**Q.** What does the source list for NS(=O)(=O)c1ccc(-c2ccc(C=C3C(=O)NC(=S)NC3=O)o2)cc1?
**A.** liver cell % of control [1]: 102%; parasite % of control [1]: 96.9% (inactive)

**Q.** Which results are given for O=S(=O)(c1c(O)c(Cl)cc(Cl)c1Cl)c1c(O)c(Cl)cc(Cl)c1Cl?
**A.** parasite load remaining [3]: 27.4% (inactive); viability [3]: 70.9%

**Q.** With O=C1NC(=O)C(=Cc2ccc(-c3ccc(Cl)cc3)o2)C(=O)N1 as the compound, how does the liver cell % of control [1] read?
**A.** The liver cell % of control was 87%.

**Q.** What about the parasite % of control [1] of the same compound?
**A.** Its parasite % of control is 167% (inactive).

**Q.** Which survival [2] does the source give for CC(C)C1C(=O)N2CCCC2C2(O)OC(NC(=O)C3CC4c5cccc6[nH]cc(c56)CC4N(C)C3)(C(C)C)C(=O)N12 (configuration not stated) here?
**A.** Its survival is 8 (inactive).
